# Results: PubChem BioAssay (NCATS)
# Results filed as inconclusive are left out. A call without a number means that no potency is given here. Activity calls are given as the source filed them. Unless noted, calls follow the shape of the dose curve; as a rule, active = well fitted activation curve with a large enough effect in the main read-out, with a control signal flat (not every such curve was filed as active); inconclusive = small, poorly fitted or top-dose-only effect, or effect the other way, or a change in a side signal; inactive = flat fitted curve, though single readings scatter.
# Legend:
# [1] = Confirmation and Secondary Assay for Modulators of Hemoglobin Beta Chain Splicing at IVS2 654 locus (AID 910; active = well fitted curve in the direction sought with a large enough effect; an effect the other way counts as inactive or inconclusive); conditions: HeLa EGFP-654 splicing reporter, GFP fluorescence, 48 h; series mostly up to 46.1 µM
# How it was run: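 HeLa cells stably carrying EGFP interrupted by mutant beta-globin IVS2-654 intron (CMV-driven) were treated with compound for 2 days at 37C; corrected splicing was scored as total peak GFP intensity per well (488 nm excitation, 500-520 nm emission).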
# [2] = Confirmation and Secondary Assay for Modulators of Hemoglobin Beta Chain Splicing at IVS2 705 locus (AID 930; active = well fitted curve in the direction sought with a large enough effect; an effect the other way counts as inactive or inconclusive;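 also: HeLa cells stably expressing the EGFP-705 splicing reporter; GFP fluorescence per well restored by corrected splicing of the IVS2-705 intron in EGFP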); conditions: HeLa EGFP-705 splicing reporter, GFP fluorescence, 48 h; series mostly up to 46.1 µM
# How it was run: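 HeLa cells stably carrying EGFP interrupted by mutant beta-globin intron 2 (IVS2-705) treated 2 days at 37C with compound; 500 nM antisense PNA as control. Correct splicing read as total peak GFP intensity per well by laser-scanning cytometry.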
# [3] = molecular target: Ubiquitin carboxyl-terminal hydrolase 1 (Homo sapiens) (UniProt O94782); assay: Inhibitors of USP1/UAF1: Pilot qHTS (AID 504865; active = well fitted curve in the direction sought with a large enough effect; an effect the other way counts as inactive or inconclusive;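 also: rhodamine fluorescence freed from ubiquitin-rhodamine substrate followed over time; top concentration of the series differs between compounds; nearly all actives have a fitted effect of over 35% in size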); conditions: purified USP1/UAF1, Ub-rhodamine cleavage fluorescence; series mostly up to 114 µM
# How it was run: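 1nM USP1/UAF1 + cpd, 15 min RT; start w/ Ub-Rho 150nM final; kinetic FL 480/540 nm, 6 reads q60 s. Buffer 50mM HEPES pH 7.8, 0.5mM EDTA, 1mM TCEP, 0.01% Tween-20, 0.1 mg/ml BSA.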
# [4] = molecular target: Mitogen-activated protein kinase 10 (Mus musculus) (UniProt Q61831); assay: JNK3 AlphaScreen Assay (AID 530; active = well fitted curve in either direction with a large enough effect, not every such curve was filed as active;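 also: kinase came from lysate of stimulated human HepG2 cells; signal reports phosphorylation of biotinylated GST-cJun 1-79 at Ser73 with 10 µM ATP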); conditions: JNK3 lysate, c-Jun phosphorylation; series mostly up to 57.1 µM
# How it was run: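 JNK3 came from HepG2 lysates pre-activated with IL-1beta and TNF-alpha and phosphorylated biotinylated GST-cJun (1-79) at 10 uM ATP, pH 7.6, room temperature. Compounds were titrated. AlphaScreen signal used anti-phospho-cJun (Ser73) antibody.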
# [5] = molecular target: 3',5'-cyclic-AMP phosphodiesterase 4B (Homo sapiens) (UniProt Q07343); assay: qHTS Assay for Inhibitors of PDE-IV (AID 607); conditions: HEK293 ACTOne CNG channel cells, membrane potential fluorescence; series mostly up to 22.9 µM
# How it was run: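 ACTOne HEK293 cells carry a modified cAMP-gated CNG channel and express endogenous PDE4; plated 1000 cells/well, compounds up to 22.9 uM final. Membrane-potential dye fluorescence (ex 535/em 590) was read; parental cells received 10 uM forskolin + 100 uM RO 20-1724.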
# Chain of 3',5'-cyclic-AMP phosphodiesterase 4B (Homo sapiens) (Q07343 whole entry, looked up): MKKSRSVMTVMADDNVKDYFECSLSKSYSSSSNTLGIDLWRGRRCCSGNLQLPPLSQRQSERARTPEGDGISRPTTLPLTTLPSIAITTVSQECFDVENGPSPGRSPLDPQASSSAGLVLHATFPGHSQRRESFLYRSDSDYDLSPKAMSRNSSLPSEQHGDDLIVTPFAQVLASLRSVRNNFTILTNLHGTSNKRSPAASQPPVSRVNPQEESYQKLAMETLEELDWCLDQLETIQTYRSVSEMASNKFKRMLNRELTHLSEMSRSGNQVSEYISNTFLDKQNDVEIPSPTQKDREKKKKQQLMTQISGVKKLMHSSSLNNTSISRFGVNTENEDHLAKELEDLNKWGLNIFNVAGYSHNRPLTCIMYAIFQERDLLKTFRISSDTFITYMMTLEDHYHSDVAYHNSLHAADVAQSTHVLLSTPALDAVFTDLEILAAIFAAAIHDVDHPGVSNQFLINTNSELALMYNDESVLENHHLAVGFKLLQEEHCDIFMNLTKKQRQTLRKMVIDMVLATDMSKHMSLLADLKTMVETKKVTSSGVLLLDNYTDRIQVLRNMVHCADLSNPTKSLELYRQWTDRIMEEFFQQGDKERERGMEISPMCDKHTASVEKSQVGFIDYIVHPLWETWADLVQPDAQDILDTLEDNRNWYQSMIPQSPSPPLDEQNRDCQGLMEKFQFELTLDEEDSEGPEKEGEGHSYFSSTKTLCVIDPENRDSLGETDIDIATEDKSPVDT
# Chain of Ubiquitin carboxyl-terminal hydrolase 1 (Homo sapiens) (O94782 whole entry, looked up): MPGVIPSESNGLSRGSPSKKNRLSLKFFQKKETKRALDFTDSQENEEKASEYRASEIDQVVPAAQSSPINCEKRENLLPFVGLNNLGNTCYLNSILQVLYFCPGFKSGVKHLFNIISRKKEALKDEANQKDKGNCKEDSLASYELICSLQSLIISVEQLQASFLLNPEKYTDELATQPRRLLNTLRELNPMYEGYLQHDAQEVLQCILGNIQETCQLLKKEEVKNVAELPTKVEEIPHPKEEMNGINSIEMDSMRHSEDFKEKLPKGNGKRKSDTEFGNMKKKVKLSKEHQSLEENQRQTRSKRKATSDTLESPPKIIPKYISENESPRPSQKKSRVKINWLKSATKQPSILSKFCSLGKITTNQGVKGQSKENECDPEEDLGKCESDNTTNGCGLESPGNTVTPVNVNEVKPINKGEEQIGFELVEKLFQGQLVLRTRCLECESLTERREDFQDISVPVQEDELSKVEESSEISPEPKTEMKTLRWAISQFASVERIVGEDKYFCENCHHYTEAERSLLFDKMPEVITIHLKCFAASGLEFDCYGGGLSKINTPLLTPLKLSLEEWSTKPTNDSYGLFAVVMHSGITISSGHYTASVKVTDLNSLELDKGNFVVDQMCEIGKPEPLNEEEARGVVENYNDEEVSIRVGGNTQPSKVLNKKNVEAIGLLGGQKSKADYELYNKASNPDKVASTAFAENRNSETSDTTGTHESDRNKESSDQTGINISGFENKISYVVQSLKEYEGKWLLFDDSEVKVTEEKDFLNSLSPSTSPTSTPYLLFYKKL
compound,measurement,setting,value
COc1ccc2c3c1OC1CC(O)C=C[C@@]31CCN(C)C2 (stereo not given in full),outcome,[1],inactive
same,outcome,[2],inactive
same,Potency,[3],inactive
COC(=O)[C@@]1(Cc2ccc(F)cc2)[C@H]2c3cc(C(=O)N4CCCC4)n(CCc4ccccn4)c3C[C@H]2CN1C(=O)c1ccccc1,outcome,[4],inactive
same,outcome,[5],inactive
COCCNC(=O)[C@H]1C[C@@H]1[C@H](NP(=O)(c1ccccc1)c1ccccc1)c1ccccc1,outcome,[4],inactive
same,outcome,[5],inactive
O=C(NCc1ccccn1)[C@H]1C[C@@H]1[C@H](NP(=O)(c1ccccc1)c1ccccc1)c1ccccc1,outcome,[4],inactive
same,outcome,[5],inactive
COC(=O)[C@@]1(Cc2ccc(OC)cc2)[C@H]2c3cc(C(=O)N4CCCC4)n(Cc4ccc(C)c(F)c4F)c3C[C@H]2CN1C(=O)c1ccccc1,outcome,[4],inactive
same,outcome,[5],inactive
Cc1ccc(CNC(=O)[C@H](C)[C@@H]2C[C@@]2(C)[C@@H](NC(=O)OCc2ccccc2)c2ccccc2)c(F)c1F,outcome,[4],inactive
same,outcome,[5],inactive
COC(=O)[C@@]1(Cc2ccc(F)cc2)[C@H]2c3cc(C(=O)N(C)C)n(Cc4ccc(O)c(OC)c4)c3C[C@H]2CN1C(=O)c1ccccc1,outcome,[4],inactive
same,outcome,[5],inactive
C[C@@H](C(=O)Nc1ccc2ccccc2c1)[C@@H]1C[C@@]1(C)[C@@H](NS(=O)(=O)c1ccccc1)c1ccccc1,outcome,[4],inactive
same,outcome,[5],inactive
COCCn1c(C(=O)N2CCCC2)cc2c1C[C@H]1CN(C(=O)c3ccccc3)[C@@](Cc3ccccc3)(C(=O)OC)[C@@H]21,outcome,[4],inactive
same,outcome,[5],inactive
COC(=O)[C@@]1(Cc2ccc(OC)cc2)[C@H]2c3cc(C(=O)N4CCCC4)n(Cc4cc(C)n(C)n4)c3C[C@H]2CN1C(=O)c1ccccc1,outcome,[4],inactive
same,outcome,[5],inactive
CC(=O)OCC1C2CC[C@H]3C(OCc4ccc(F)cc4C(F)(F)F)OC[C@]4(C)[C@H]3C2=C(CN4C(=O)OC(C)(C)C)[C@H](C)C1COC(C)=O (stereo not given in full),outcome,[4],inactive
same,outcome,[5],inactive
COC(=O)[C@@]1(Cc2ccccc2)[C@H]2c3cc(C(=O)N(C)C)n(C[C@H](O)CO)c3C[C@H]2CN1C(=O)c1ccccc1,outcome,[4],inactive
same,outcome,[5],inactive
COC(=O)[C@@]1(Cc2ccc(F)cc2)[C@H]2c3cc(C(=O)N4CCCC4)n(Cc4cc(C)n(C)n4)c3C[C@H]2CN1C(=O)c1ccccc1,outcome,[4],inactive
same,outcome,[5],inactive
COC(=O)[C@@]1(Cc2ccc(F)cc2)[C@H]2c3cc(C(=O)N(C)C)n(Cc4cc(C)n(C)n4)c3C[C@H]2CN1C(=O)c1ccccc1,outcome,[4],inactive
same,outcome,[5],inactive
Cc1ccc(CNC(=O)[C@H](C)[C@@H]2C[C@@]2(C)[C@@H](NC(=O)OCc2ccccc2)c2ccccc2)o1,outcome,[4],inactive
same,outcome,[5],inactive
C[C@@H](C(=O)Nc1ccc2ccccc2c1)[C@H]1C[C@]1(C)[C@H](NS(=O)(=O)c1ccccc1)c1ccccc1,outcome,[4],inactive
same,outcome,[5],inactive
Cc1c2c(nc3ccccc13)OCC2,outcome,[4],inactive
same,outcome,[5],inactive
C[C@@H](C(=O)Nc1ccc2ccccc2c1)[C@H]1C[C@]1(C)[C@H](NC(=O)c1cccnc1)c1ccccc1,outcome,[4],inactive
same,outcome,[5],inactive
COC(=O)[C@@]1(Cc2ccc(OC)cc2)[C@H]2c3cc(C(=O)N(C)C)n(Cc4ccc(O)c(OC)c4)c3C[C@H]2CN1C(=O)c1ccccc1,outcome,[4],inactive
same,outcome,[5],inactive
COC(=O)[C@@H]1C[C@H]1[C@@H](NS(=O)(=O)c1ccccc1)c1ccccc1,outcome,[4],inactive
same,outcome,[5],inactive
COC(=O)[C@@]1(Cc2ccccc2)[C@H]2c3cc(C(=O)N(C)C)n(CCF)c3C[C@H]2CN1C(=O)c1ccccc1,outcome,[4],inactive
same,outcome,[5],inactive
COC(=O)[C@@]1(Cc2ccc(F)cc2)[C@H]2c3cc(C(=O)N4CCCC4)n(CCSCCO)c3C[C@H]2CN1C(=O)c1ccccc1,outcome,[4],inactive
same,outcome,[5],inactive
O=C(NCc1ccccn1)[C@@H]1C[C@H]1[C@@H](NP(=O)(c1ccccc1)c1ccccc1)c1ccccc1,outcome,[4],inactive
same,outcome,[5],inactive
COC(=O)[C@@]1(Cc2ccc(F)cc2)[C@H]2c3cc(C(=O)N(C)C)n(Cc4ccsc4Br)c3C[C@H]2CN1C(=O)c1ccccc1,outcome,[4],inactive
same,outcome,[5],inactive
O=C(N[C@@H](c1ccccc1)[C@@H]1C[C@H]1C(=O)NCc1ccccc1)OCc1ccccc1,outcome,[4],inactive
same,outcome,[5],inactive
Cc1ccc(CNC(=O)[C@H](C)[C@H]2C[C@]2(C)[C@H](NC(=O)OCc2ccccc2)c2ccccc2)o1,outcome,[4],inactive
same,outcome,[5],inactive
O=C(NCC1CC1)[C@H]1C[C@@H]1[C@H](NP(=O)(c1ccccc1)c1ccccc1)c1ccccc1,outcome,[4],inactive
same,outcome,[5],inactive
